Assays:
Test in all cases: DAPPL (digital affinity profiling via proximity ligation, sequencing); 10 mM Tris-HCl pH 7.5, 50 mM NaCl, 1 mM DTT, 4% glycerol, room temperature, 30 min; GST-TFs on glutathione beads, 16-mer random dsDNA library, 0.1% formaldehyde crosslink after washing; high values mean tight binding
Conditions in all cases: protein: recombinant; tags: N-terminal GST; dsDNA, one strand shown
FLI1 = target: T1, FLI1 (Homo sapiens, UniProt Q01543 1-452)
T1 sequence: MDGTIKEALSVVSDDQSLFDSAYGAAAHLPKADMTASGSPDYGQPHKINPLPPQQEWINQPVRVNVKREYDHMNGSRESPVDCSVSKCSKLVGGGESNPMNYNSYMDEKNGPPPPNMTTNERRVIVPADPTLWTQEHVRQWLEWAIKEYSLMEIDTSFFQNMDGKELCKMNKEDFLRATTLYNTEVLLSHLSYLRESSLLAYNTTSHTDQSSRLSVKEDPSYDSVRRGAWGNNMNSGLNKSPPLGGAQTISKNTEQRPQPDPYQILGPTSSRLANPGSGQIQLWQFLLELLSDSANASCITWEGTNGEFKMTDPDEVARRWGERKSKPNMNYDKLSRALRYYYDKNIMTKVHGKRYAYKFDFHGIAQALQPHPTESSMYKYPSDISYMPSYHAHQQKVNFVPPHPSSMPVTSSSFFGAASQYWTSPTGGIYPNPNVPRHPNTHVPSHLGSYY
In short: (§1)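 Each value of binding signal is a hexamer's read frequency for a factor divided by the same hexamer's frequency in the tag-only sample. Barcoded, bead-captured GST fusions of human transcription factors made in yeast were pooled with that sample and incubated with 200 nmole of a random double-stranded 16-mer DNA library in Tris/NaCl/DTT/glycerol buffer at room temperature for 30 min. Washing, 0.1% formaldehyde crosslinking, proximity ligation, PCR and Illumina NextSeq500 sequencing followed.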

ELK1 = target: T2, ELK1 (Homo sapiens, UniProt P19419 1-428)
T2 sequence: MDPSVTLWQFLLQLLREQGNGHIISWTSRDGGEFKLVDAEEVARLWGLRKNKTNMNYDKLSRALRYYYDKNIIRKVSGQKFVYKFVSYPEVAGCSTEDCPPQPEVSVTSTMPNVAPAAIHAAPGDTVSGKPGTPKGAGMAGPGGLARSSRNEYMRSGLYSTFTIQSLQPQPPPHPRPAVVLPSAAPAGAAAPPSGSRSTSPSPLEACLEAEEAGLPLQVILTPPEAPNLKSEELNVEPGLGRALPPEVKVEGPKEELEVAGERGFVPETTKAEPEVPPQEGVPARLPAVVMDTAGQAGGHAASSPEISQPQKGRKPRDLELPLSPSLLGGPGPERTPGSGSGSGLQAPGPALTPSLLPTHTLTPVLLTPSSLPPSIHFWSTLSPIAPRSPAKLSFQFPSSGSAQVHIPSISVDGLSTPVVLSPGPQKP
In short: as §1

GABPA = target: T3, GABPA (Homo sapiens, UniProt Q06546 1-454)
T3 sequence: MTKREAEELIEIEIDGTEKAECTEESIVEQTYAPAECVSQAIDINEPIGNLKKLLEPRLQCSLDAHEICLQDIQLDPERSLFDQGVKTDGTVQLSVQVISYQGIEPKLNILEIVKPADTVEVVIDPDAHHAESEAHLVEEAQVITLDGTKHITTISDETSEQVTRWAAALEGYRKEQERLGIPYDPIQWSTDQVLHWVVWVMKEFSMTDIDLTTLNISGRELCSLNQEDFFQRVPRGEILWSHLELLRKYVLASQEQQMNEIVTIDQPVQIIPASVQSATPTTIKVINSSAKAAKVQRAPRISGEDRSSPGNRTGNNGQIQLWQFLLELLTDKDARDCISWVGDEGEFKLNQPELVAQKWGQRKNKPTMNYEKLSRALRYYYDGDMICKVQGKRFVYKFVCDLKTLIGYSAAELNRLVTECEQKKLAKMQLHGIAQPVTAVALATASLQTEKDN
In short: as §1

ERG = target: T4, ERG (Homo sapiens, UniProt P11308 1-479)
T4 sequence: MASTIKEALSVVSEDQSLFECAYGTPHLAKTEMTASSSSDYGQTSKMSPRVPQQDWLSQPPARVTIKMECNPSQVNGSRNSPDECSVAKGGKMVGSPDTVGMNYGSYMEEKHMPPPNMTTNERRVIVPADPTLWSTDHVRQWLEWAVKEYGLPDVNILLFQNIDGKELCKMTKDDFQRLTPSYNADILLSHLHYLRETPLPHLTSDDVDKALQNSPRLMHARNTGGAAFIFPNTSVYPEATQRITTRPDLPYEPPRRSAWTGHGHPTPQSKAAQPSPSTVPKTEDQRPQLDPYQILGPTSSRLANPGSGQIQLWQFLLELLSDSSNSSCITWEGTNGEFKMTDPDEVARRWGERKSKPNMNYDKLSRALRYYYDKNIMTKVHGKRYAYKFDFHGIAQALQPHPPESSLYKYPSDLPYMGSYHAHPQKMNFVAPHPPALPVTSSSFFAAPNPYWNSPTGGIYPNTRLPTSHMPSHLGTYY
In short: as §1

ELF1 = ELF1 (Homo sapiens, UniProt P32519 1-619)
Chain of ELF1 (P32519 whole entry): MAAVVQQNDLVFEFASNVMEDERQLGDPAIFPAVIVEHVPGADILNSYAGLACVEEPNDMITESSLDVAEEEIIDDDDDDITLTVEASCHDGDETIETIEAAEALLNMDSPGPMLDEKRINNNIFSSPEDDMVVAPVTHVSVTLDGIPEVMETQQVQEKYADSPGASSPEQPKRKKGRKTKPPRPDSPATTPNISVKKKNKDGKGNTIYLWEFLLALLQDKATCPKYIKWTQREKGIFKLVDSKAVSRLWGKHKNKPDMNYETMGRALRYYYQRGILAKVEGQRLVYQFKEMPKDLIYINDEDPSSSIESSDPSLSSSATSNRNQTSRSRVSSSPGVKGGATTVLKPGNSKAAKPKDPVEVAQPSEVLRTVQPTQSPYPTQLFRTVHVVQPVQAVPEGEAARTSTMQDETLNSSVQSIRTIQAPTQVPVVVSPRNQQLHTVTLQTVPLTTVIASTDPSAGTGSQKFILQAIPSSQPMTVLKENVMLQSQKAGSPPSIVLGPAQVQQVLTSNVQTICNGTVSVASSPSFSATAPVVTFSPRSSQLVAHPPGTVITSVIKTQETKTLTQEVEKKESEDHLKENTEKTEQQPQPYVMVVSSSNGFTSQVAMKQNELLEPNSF
In short: as §1

EHF = target: T5, EHF (Homo sapiens, UniProt Q9NZC4 1-300)
T5 sequence: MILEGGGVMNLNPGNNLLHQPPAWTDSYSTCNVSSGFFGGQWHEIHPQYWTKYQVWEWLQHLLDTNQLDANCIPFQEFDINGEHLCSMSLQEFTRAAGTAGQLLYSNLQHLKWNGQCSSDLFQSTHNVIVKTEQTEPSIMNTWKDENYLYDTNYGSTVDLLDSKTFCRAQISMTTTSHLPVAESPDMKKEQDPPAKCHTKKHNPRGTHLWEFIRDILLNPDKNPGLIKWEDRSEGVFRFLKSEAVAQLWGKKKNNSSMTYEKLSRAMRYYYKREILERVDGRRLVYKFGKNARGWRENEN
In short: as §1

SPI1 = SPI1 (Homo sapiens, UniProt P17947 1-270)
In short: as §1

SPIB = SPIB (Homo sapiens, UniProt Q01892 1-262)
Chain of SPIB (Q01892 whole entry): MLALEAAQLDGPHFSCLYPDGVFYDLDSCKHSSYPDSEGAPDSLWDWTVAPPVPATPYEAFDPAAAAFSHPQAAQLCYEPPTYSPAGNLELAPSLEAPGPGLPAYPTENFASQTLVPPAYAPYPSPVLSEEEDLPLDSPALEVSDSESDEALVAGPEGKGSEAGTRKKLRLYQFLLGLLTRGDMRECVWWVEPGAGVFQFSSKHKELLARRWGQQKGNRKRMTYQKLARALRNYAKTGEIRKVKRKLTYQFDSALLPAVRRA
In short: as §1

ELK3 = target: T6, ELK3 (Homo sapiens, UniProt P41970 1-407)
T6 sequence: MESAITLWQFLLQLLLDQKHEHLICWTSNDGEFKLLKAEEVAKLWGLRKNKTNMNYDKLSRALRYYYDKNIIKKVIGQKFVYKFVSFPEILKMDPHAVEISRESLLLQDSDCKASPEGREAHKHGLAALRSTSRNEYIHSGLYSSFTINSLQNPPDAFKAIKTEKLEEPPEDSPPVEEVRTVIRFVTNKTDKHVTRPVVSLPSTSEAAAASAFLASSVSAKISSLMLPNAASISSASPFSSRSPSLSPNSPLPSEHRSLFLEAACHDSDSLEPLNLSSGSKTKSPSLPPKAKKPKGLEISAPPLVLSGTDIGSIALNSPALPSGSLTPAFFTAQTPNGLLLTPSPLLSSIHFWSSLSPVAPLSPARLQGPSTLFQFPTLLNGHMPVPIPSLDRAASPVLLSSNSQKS
In short: as §1

Sequence | binding signal (FLI1) | binding signal (ELK1) | binding signal (GABPA) | binding signal (ERG) | binding signal (ELF1) | binding signal (EHF) | binding signal (SPI1) | binding signal (SPIB) | binding signal (ELK3)
CCCTGT | 1.18 fold enrichment (6-mer frequency, TF over GST control) | 1.02 fold enrichment (6-mer frequency, TF over GST control) | 1.2 fold enrichment (6-mer frequency, TF over GST control) | 1.21 fold enrichment (6-mer frequency, TF over GST control) | 1.17 fold enrichment (6-mer frequency, TF over GST control) | 1.09 fold enrichment (6-mer frequency, TF over GST control) | 1.07 fold enrichment (6-mer frequency, TF over GST control) | 1.12 fold enrichment (6-mer frequency, TF over GST control) | 
ACTAAG | 1.04 fold enrichment (6-mer frequency, TF over GST control) | 1.08 fold enrichment (6-mer frequency, TF over GST control) | 1.11 fold enrichment (6-mer frequency, TF over GST control) | 1.02 fold enrichment (6-mer frequency, TF over GST control) | 1.04 fold enrichment (6-mer frequency, TF over GST control) | 1.15 fold enrichment (6-mer frequency, TF over GST control) | 1.12 fold enrichment (6-mer frequency, TF over GST control) | 1.14 fold enrichment (6-mer frequency, TF over GST control) | 1.07 fold enrichment (6-mer frequency, TF over GST control)
TGACCT | 1.75 fold enrichment (6-mer frequency, TF over GST control) | 1.82 fold enrichment (6-mer frequency, TF over GST control) | 1.81 fold enrichment (6-mer frequency, TF over GST control) | 1.73 fold enrichment (6-mer frequency, TF over GST control) | 1.84 fold enrichment (6-mer frequency, TF over GST control) | 1.86 fold enrichment (6-mer frequency, TF over GST control) | 1.7 fold enrichment (6-mer frequency, TF over GST control) | 1.56 fold enrichment (6-mer frequency, TF over GST control) | 1.6 fold enrichment (6-mer frequency, TF over GST control)
GGTTTA | 1.12 fold enrichment (6-mer frequency, TF over GST control) | 1.01 fold enrichment (6-mer frequency, TF over GST control) | 1.05 fold enrichment (6-mer frequency, TF over GST control) | 1.1 fold enrichment (6-mer frequency, TF over GST control) | 1.02 fold enrichment (6-mer frequency, TF over GST control) | 1.08 fold enrichment (6-mer frequency, TF over GST control) | 1.09 fold enrichment (6-mer frequency, TF over GST control) | 1.05 fold enrichment (6-mer frequency, TF over GST control) | 1.07 fold enrichment (6-mer frequency, TF over GST control)
ACATTC | 1.41 fold enrichment (6-mer frequency, TF over GST control) | 1.32 fold enrichment (6-mer frequency, TF over GST control) | 1.31 fold enrichment (6-mer frequency, TF over GST control) | 1.23 fold enrichment (6-mer frequency, TF over GST control) | 1.37 fold enrichment (6-mer frequency, TF over GST control) | 1.25 fold enrichment (6-mer frequency, TF over GST control) | 1.24 fold enrichment (6-mer frequency, TF over GST control) | 1.23 fold enrichment (6-mer frequency, TF over GST control) | 1.35 fold enrichment (6-mer frequency, TF over GST control)
GGTAAT | 1.15 fold enrichment (6-mer frequency, TF over GST control) | 1.1 fold enrichment (6-mer frequency, TF over GST control) | 1.22 fold enrichment (6-mer frequency, TF over GST control) | 1.08 fold enrichment (6-mer frequency, TF over GST control) | 1.17 fold enrichment (6-mer frequency, TF over GST control) | 1.2 fold enrichment (6-mer frequency, TF over GST control) | 1.04 fold enrichment (6-mer frequency, TF over GST control) | 1.11 fold enrichment (6-mer frequency, TF over GST control) | 
TAAGGT | 1.12 fold enrichment (6-mer frequency, TF over GST control) | 1.08 fold enrichment (6-mer frequency, TF over GST control) | 1.14 fold enrichment (6-mer frequency, TF over GST control) | 1.01 fold enrichment (6-mer frequency, TF over GST control) | 1.04 fold enrichment (6-mer frequency, TF over GST control) | 1.17 fold enrichment (6-mer frequency, TF over GST control) | 1.02 fold enrichment (6-mer frequency, TF over GST control) | 1.07 fold enrichment (6-mer frequency, TF over GST control) | 1.13 fold enrichment (6-mer frequency, TF over GST control)
